PfG6PD inh: PfG6PD (Plasmodium falciparum) enzyme inhibition; actives 0.78% (n = 350,000); inhibition, % at 20 µM; PfGluPho enzyme, NADPH resazurin-diaphorase fluorescence;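 active means inhibition reaching at least a set limit at 20 µM in the primary screen, cut at about 59% in these data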;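 further: 0% = DMSO wells with substrate and 100% = DMSO wells lacking glucose-6-phosphate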
Cardio protect: modulators protecting cardiomyocytes from myocardial damage | H9c2 cardiomyocytes, H2O2 injury protection, ATPLite, 2 h | protection from H2O2 cell death, % at 20 µM | actives 0.63% (n = 360,000) | AID 588492;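 active means compounds giving at least 50% protection of heart cells from peroxide-induced death in the single-dose screen, raw or plate-pattern-corrected value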;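 further: 0% = DMSO wells with peroxide and 100% = DMSO wells without peroxide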
APOBEC3G inh: inhibitors of human APOBEC3G DNA deaminase; inhibition, % at 20 µM; actives 0.28% (n = 330,000); recombinant A3G, ssDNA deamination FAM/TAMRA fluorescence;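 active means inhibition of at least 40% at 20 µM, with no more than 30% in the related APOBEC3A deaminase screen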;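 further: plate controls were DMSO wells with A3G for no effect and wells lacking A3G enzyme for full effect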
Target sequence (Q9HC16 whole entry, looked up): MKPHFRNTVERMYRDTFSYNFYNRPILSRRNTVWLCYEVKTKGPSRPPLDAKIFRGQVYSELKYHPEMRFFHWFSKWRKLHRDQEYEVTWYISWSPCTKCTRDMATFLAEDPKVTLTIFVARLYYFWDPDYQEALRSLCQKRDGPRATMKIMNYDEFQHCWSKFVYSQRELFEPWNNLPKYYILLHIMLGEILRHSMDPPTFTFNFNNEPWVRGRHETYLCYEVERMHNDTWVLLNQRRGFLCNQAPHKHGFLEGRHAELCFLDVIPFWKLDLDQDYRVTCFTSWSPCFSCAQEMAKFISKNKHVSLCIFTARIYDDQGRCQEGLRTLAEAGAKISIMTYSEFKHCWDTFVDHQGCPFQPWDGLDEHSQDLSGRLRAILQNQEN
NadD block: NadD (S. aureus) enzyme inhibition. inhibition, % at 20 µM. purified NadD enzyme, colorimetric absorbance read-out. actives 0.78% (n = 360,000); in the data active means inhibition above about 26%
H9c2 TAG inh: inhibitors of triacylglycerol accumulation; actives 0.66% (n = 230,000); H9c2 cells, Nile Red lipid (TAG) fluorescence; cells loaded with 200 µM oleic acid; inhibition, % at 12.5 µM;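 active means pattern-corrected inhibition of lipid staining of at least 50% with the nuclear-stain viability signal not falling by more than 50%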;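 further: 0% = DMSO wells and 100% = triacsin C control wells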
A3A deaminase: blocks human APOBEC3A ssDNA deamination; recombinant A3A, FAM/TAMRA ssDNA deamination fluorescence; AID 493011; actives 0.41% (n = 330,000); P31941; inhibition, % at 20 µM;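 active means at least 40% inhibition at 20 µM here, with at most 30% in a related deaminase screen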;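 further: plate controls were A3A with DMSO for no effect and wells lacking A3A enzyme for full effect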
Target sequence (P31941 whole entry, looked up): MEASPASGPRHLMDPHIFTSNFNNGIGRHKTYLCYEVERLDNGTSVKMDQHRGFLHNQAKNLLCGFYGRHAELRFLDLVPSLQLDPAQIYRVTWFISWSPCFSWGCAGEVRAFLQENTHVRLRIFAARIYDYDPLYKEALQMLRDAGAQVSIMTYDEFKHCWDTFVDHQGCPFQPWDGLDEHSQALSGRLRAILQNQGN
Numbers without * were called inactive; / = no result given. Only some compounds are listed: those with a hit (about 2.9% of all), similar ones and a draw of the others.

SMILES	PfG6PD inh	Cardio protect	APOBEC3G inh	NadD block	H9c2 TAG inh	A3A deaminase
CC[n+]1ccc(C)c2cc(S(=O)C(F)(F)F)ccc21 (stereo not drawn)	6	0	-1	4	-9	2
O=C1C=CC(=O)N1Cc1ccncc1	4	9	/	-2	1	/
COc1ccc(C2c3c(c(C)c(C)oc3=O)Oc3c(C)c(C)oc(=O)c32)cc1	-5	16	-5	0	10	-1
O=C1NN(c2ccc(F)c(Cl)c2)C(=O)/C1=C\c1cccc(OC(=O)c2cccs2)c1	0	-4	-5	30*	1	-2
Cc1cc(Br)ccc1NC(=O)CN(C)C(=O)CNC(=O)Cc1ccccc1	-2	5	-8	-2	25	0
CCN(CC)C(=O)C1=C(C)N(CCCOC)C(=O)C(CC(=O)NC2CCCC2)C1 (stereo not drawn)	6	15	/	-2	-2	/
COCCN1C(=O)COc2ccccc2C1C(=O)NC(C)(C)C (stereo not drawn)	/	/	/	5	/	/
O=C(Nc1nc(-c2cc(F)ccc2F)cs1)C1=NN(c2ccccc2)C(=O)CC1	10	51*	-5	1	7	-2
O=C(N/N=C/c1ccc(O)c(Br)c1)c1cc2c(ccc3ccccc32)o1	6	7	-9	50*	-9	-3
Cc1ccc(S(=O)(=O)c2nnn3c2nc(N2CCOCC2)c2ccccc23)cc1	-5	5	0	5	/	-1
COc1cc(-c2cc(NC=O)c3ncc(-c4ccc(C(C)=O)cc4)n3c2)ccc1O	/	83*	/	6	37	/
NS(=O)(=O)c1ccc(-c2ccc(/C=C3\SC(=S)N(C4CCS(=O)(=O)C4)C3=O)o2)cc1 (stereo not drawn)	46	14	8	35*	4	-4
CCOc1ccc(C(=O)Nc2cccc(-c3nc4cccnc4o3)c2)cc1Cl	8	50*	-10	-5	/	-8
CC(C)(C)c1cc(C(=O)O)n(Cc2ccc(Cl)cc2Cl)n1	-15	9	1	-3	7	4
O=C(NCc1n[nH]c(=O)c2ccccc12)C1CC(=O)N(c2ccc(Cl)cc2)C1 (stereo not drawn)	-20	59*	-5	1	17	-4
COc1cccc(/C=N/Nc2cc(N3CCOCC3)ncn2)c1O	21	17	-8	-3	71*	-1
CCN1CCN(c2ccc(S(=O)(=O)N3CCCCC3)cc2NC(=O)Cc2ccc(Cl)c(Cl)c2)CC1	9	-2	-11	-3	6	-2
CC(C)CCN(C(=O)CNC(=O)c1ccco1)C(C(=O)NC1CCCCC1)c1ccco1 (stereo not drawn)	-4	52*	-1	9	3	0
O=S1(=O)CCN(Cc2ccc(Cl)c(C(F)(F)F)c2)CC1	8	-3	-5	-3	-4	-3
CCOc1cccc(/C=N/Nc2ccc(S(=O)(=O)N(CC)CC)cn2)c1O	-8	57*	-8	-1	/	-3
S=C(Nc1ccc(Nc2ccccc2)cc1)Nc1ccccn1	9	-24	-2	1	-53	1
COc1cc(-c2cc(-c3ccc(O)cc3)nc(N)c2C#N)ccc1O	-13	50*	-3	-7	16	4
CC(C)Oc1ccc(C(=O)NC2(C(F)(F)F)N=C3SCCN3C2=O)cc1 (stereo not drawn)	-5	-2	-3	10	/	-1
NC(=O)[C@@H]1CCCN1Cc1nc(-c2cccs2)no1	5	6	-5	-9	-18	-2
CC(C)(C)OC(=O)CNC(=O)c1[nH]cnc1C(=O)NCC(=O)OCc1ccccc1	4	105*	-14	1	1	-4
SMILES	PfG6PD inh	Cardio protect	APOBEC3G inh	NadD block	H9c2 TAG inh	A3A deaminase
CCOC(=O)C1CCN(C(=O)Cn2nc(C)n3nc(-c4ccc(CC)cc4)cc3c2=O)CC1	-5	-6	-4	2	/	-1
Cc1cccc(NC(=O)C2C3CCCCC32)c1 (stereo not drawn)	6	-9	-6	-4	-2	-1
O=C(CCCN1C(=O)/C(=C/c2cccs2)SC1=S)NNC(=O)c1ccncc1	-18	-5	-7	15	/	-5
COc1ccc(Cc2nnc(N/N=C/c3ccc(O)cc3O)[nH]c2=O)cc1OC	-23	52*	-5	0	/	-3
Cc1c(C(=O)NCC2COc3ccccc3O2)oc2ccc(S(=O)(=O)N3CCOCC3)cc12 (stereo not drawn)	23	60*	-5	-8	27	-4
CC(/C=C/c1ccccc1)=N/NC(=O)c1cc([N+](=O)[O-])cc([N+](=O)[O-])c1	-15	65*	/	12	/	/
CCOc1ccc(CCNC(=O)c2cc3c(C)nccc3[nH]c2=O)cc1OCC	3	72*	-6	-7	-6	-4
O=C(N/N=C/c1ccccn1)c1cc(-c2cccc3ccccc23)n[nH]1	10	56*	-5	9	5	-3
C/C(=N\Nc1nc2ccccc2nc1C)c1ccccc1O	-14	7	3	-4	52*	6
CCOc1ccc(/C=N/Nc2cc(C)nc(N3CCOCC3)n2)cc1	18	2	-8	-1	10	-3
CC(=NNC(=S)N1CC2CCC(CC2)C1)c1cccc(C)n1	13	8	/	3	53*	/
COCc1nnc(NC(=O)c2cccc(NC(=O)c3ccccc3)c2)s1	-18	3	1	-6	-19	-3
CCOc1cc(/C=C(\C#N)C(=O)Nc2ccc(S(N)(=O)=O)cc2)ccc1OCCN1CCOCC1	4	56*	-6	-2	-3	-1
Cc1cccc(N2CCN(C(=O)c3ccc4c(c3)NC(=O)C(CSCc3ccc(F)cc3)N4)CC2C)c1 (stereo not drawn)	/	/	9	/	/	-29
CS(=O)(=O)c1nc(-c2ccc(Br)cc2)cc(-c2ccccc2)c1C#N	2	-12	-3	12	79*	5
Cc1cccc(OCCC(=O)OCC(=O)Nc2c(C)nn(-c3ccccc3)c2C)c1	-7	4	-2	-1	11	15
O=C(C1COc2ccccc2O1)N1CCN(c2nc3c(F)cc(F)cc3s2)CC1 (stereo not drawn)	-14	2	-5	-2	13	-1
CCOC(=O)/C(C#N)=C\c1ccc(O)c(OC)c1	6	-4	-5	1	-6	-1
O=C(COc1ccccc1Cl)NNC(=O)Cn1[nH]c(=O)c2ccccc2c1=O	10	92*	-8	1	3	0
Cc1cccc(Nc2ncnc(N)c2[N+](=O)[O-])n1	-3	-2	0	4	3	1
CCOc1ccc(C(=O)NC(=S)Nc2ccc(N3CCCCC3)cc2)cc1[N+](=O)[O-]	64*	-6	-6	10	/	0

High-throughput results deposited in PubChem BioAssay by Sanford-Burnham Center for Chemical Genomics.
